Values joined by “and” are separate entries in the source; they are usually repeats but may differ in a detail not shown here. Identical values can stand only once. Results filed as inconclusive are left out. Entries that show only a call come without a potency. Some structures have more than one record in an assay (separate samples or runs), and their calls can disagree. Active and inactive are the calls of the source. Unless noted, the call rests on the fitted dose curve; in most records, active means well fitted curve in the direction sought with a large enough effect in the repeat runs; inconclusive means weak or mixed curves; inactive means no such curve, though single readings can be large; an effect the other way counts as inactive or inconclusive.
Columns and labels:
[1] = qHTS assay to test for compound auto fluorescence at 535 nm (green) in HEK293 cells (AID 720680)
[2] = qHTS assay to test for compound auto fluorescence at 460 nm (blue) in HEK293 cell free culture (AID 720681)
How it was run: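 Blue fluorescence (Ex 405/Em 460 nm, triamterene-equivalent) was read immediately after pin transfer of compound or DMSO into medium (DMEM, 10% FBS) without cells.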

[3] = qHTS assay to test for compound auto fluorescence at 535 nm (green) in HEK293 cell free culture (AID 720682)
How it was run: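 Steps: dispense DMEM/10% FBS into empty wells; pin in compound or DMSO; measure fluorescence at 485/535 nm. Values are fluorescein equivalents.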

[4] = qHTS assay to test for compound auto fluorescence at 590 nm (red) in HEK293 cell free culture (AID 720683)
How it was run: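 Red-channel autofluorescence of compounds in culture medium (DMEM, 10% FBS), no cells, measured at 540/590 nm. Rose Bengal sodium is the reference fluorophore for equivalence.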

[5] = qHTS assay to test for compound auto fluorescence at 590 nm (red) in HepG2 cell free culture (AID 720684)
How it was run: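 Steps: dispense MEM/10% FBS medium, no cells; pin compound or DMSO vehicle; read red channel, Ex/Em 540/590 nm. Output given as Rose Bengal sodium equivalents.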

[6] = qHTS assay to test for compound auto fluorescence at 460 nm (blue) in HepG2 cell free culture (AID 720685)
How it was run: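 Compound (23 nL) or DMSO pinned into cell-free MEM with 10% FBS; blue fluorescence read at 405/460 nm excitation/emission, expressed as auto-fluorescence equivalency to triamterene.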

[7] = qHTS assay to test for compound auto fluorescence at 535 nm (green) in HepG2 cell free culture (AID 720686)
[8] = qHTS assay to test for compound auto fluorescence at 460 nm (blue) in HepG2 cells (AID 720687)
How it was run: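 Blue-channel autofluorescence (Ex/Em 405/460 nm, triamterene-equivalent) was measured after 1 hr compound exposure at 37 C, 5% CO2. Cells were HepG2, plated overnight at 37 C in MEM plus 10% FBS.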

[9] = biological target: Glucocorticoid receptor (Homo sapiens) (UniProt P04150); assay: qHTS assay to identify small molecule agonists of the glucocorticoid receptor (GR) signaling pathway (AID 720691; active means well fitted activation curve with a large enough effect in the signal ratio in the repeat runs, not every such curve was filed as active; the % refers to the signal ratio; further: potency means the concentration at half of the fitted maximal effect); conditions: GR-bla HeLa, beta-lactamase reporter ratio, 18 h; activation: at 62.4 µM (top of the series)
Sequence of Glucocorticoid receptor (Homo sapiens) (P04150 whole entry, looked up): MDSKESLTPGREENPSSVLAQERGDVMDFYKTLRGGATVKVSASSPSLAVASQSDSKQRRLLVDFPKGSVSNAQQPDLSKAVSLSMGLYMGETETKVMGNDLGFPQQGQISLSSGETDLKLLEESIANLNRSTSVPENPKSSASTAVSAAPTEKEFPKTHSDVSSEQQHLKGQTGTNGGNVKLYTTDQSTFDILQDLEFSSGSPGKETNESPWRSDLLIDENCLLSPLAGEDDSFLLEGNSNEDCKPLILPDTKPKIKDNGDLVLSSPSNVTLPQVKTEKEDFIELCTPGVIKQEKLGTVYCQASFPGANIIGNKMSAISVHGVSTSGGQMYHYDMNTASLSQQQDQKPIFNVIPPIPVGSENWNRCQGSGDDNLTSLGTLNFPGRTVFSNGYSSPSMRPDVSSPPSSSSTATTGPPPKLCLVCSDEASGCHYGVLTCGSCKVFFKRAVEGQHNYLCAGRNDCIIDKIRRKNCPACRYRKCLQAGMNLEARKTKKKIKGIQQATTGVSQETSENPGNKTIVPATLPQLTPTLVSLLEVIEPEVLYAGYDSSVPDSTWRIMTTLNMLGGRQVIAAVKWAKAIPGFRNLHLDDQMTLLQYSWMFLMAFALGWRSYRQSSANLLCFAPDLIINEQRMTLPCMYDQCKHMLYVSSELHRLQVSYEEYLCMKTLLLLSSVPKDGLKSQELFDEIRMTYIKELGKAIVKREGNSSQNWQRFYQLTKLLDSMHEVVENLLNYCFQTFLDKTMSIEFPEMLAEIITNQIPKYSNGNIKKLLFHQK
How it was run: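 qHTS in GR-bla HeLa cells: 4 h settling at 37 C/5% CO2, 18 h compound incubation at 37 C, 2 h LiveBLAzer B/G FRET substrate at room temperature, fluorescence intensity measured.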

[10] = biological target: Glucocorticoid receptor (Homo sapiens) (UniProt P04150); assay: qHTS assay to identify small molecule antagonists of the glucocorticoid receptor (GR) signaling pathway (AID 720692; active means well fitted inhibition curve with a large enough effect in the signal ratio in the repeat runs, not every such curve was filed as active; the % refers to the signal ratio; further: potency means the concentration at half of the fitted maximal effect)
How it was run: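 Inhibition of glucocorticoid signalling is measured in HeLa cells with a GRE-controlled beta-lactamase reporter; cells are co-treated with compound and 5 nM dexamethasone (final) for 18 h before FRET substrate readout.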

[11] = qHTS assay to identify small molecule antagonists of the glucocorticoid receptor (GR) signaling pathway - cell viability counter screen (AID 720693); further: nearly all actives have a fitted effect of over 55% in size
[12] = qHTS assay for identifying genotoxic compounds that show differential cytotoxicity against isogenic chicken DT40 cell lines with known DNA damage response pathways - wild type cell line (AID 743012); further: nearly all actives have a fitted effect of over 60% in size; further: potency means the concentration at half of the fitted maximal effect
How it was run: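 First, wild type DT40 cells were plated at 300 per well and equilibrated about 0.5 h at 37 C/5% CO2. Next, compounds in DMSO were added and exposure lasted 40 h. Finally, CellTiter-Glo was added for 30 min at room temperature and luminescence recorded.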

[13] = qHTS assay for identifying genotoxic compounds that show differential cytotoxicity against isogenic chicken DT40 cell lines with known DNA damage response pathways - Rad54/Ku70 mutant cell line (AID 743015); further: nearly all actives have a fitted effect of over 60% in size; further: potency means the concentration at half of the fitted maximal effect
[14] = qHTS assay to identify small molecule antagonists of the androgen receptor (AR) signaling pathway - cell viability counter screen (AID 743033; further: nearly all actives have a fitted effect of over 45% in size; further: potency means the concentration at half of the fitted maximal effect)
[15] = qHTS assay to identify small molecule antagonists of the androgen receptor (AR) signaling pathway using the MDA cell line - cell viability counter screen (AID 743041; further: nearly all actives have a fitted effect of over 45% in size)
How it was run: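 Cells were plated at 3,000 per well and left 5 h. Compounds in DMSO were then pinned in, followed by R1881. After 16 h at 37C, CellTiter-Fluor fluorescence gave viability.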

[16] = qHTS assay for identifying genotoxic compounds that show differential cytotoxicity against isogenic chicken DT40 cell lines with known DNA damage response pathways - Rev3 mutant cell line (AID 743014); further: nearly all actives have a fitted effect of over 55% in size; further: potency means the concentration at half of the fitted maximal effect
[17] = biological target: Androgen receptor (Homo sapiens) (UniProt P10275); assay: qHTS assay to identify small molecule antagonists of the androgen receptor (AR) signaling pathway (AID 743035; active means well fitted inhibition curve with a large enough effect in the signal ratio in the repeat runs, not every such curve was filed as active; the % refers to the signal ratio)
Sequence of Androgen receptor (Homo sapiens) (P10275 whole entry, looked up): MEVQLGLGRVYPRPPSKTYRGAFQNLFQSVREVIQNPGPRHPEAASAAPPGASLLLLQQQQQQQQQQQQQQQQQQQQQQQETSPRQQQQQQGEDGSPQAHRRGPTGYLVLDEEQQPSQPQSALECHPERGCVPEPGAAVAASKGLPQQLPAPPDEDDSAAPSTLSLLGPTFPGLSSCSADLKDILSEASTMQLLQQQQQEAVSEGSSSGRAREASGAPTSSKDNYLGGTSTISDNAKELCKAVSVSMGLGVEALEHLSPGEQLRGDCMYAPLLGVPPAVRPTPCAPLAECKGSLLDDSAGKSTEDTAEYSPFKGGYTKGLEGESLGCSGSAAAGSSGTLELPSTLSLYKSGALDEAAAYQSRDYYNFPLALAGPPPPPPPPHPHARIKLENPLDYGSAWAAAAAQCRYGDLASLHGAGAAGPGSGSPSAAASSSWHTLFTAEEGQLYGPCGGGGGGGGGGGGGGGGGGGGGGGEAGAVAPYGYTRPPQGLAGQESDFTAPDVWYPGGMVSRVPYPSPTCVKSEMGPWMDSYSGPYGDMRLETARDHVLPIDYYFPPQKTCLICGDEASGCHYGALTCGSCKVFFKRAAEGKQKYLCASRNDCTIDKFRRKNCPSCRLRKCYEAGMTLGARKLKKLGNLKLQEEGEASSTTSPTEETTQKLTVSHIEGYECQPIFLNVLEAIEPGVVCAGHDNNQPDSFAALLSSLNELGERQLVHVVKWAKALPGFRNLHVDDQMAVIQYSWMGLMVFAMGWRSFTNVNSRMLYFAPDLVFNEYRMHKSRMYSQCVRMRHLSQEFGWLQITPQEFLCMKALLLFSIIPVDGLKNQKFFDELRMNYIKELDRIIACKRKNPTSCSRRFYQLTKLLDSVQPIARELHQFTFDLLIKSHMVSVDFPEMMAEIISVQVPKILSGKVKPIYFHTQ
How it was run: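 Beta-lactamase FRET read (2 h RT incubation with LiveBLAzer B/G) following 16 h of compound plus R1881 treatment of AR-UAS-bla HEK293 cells, which had been pre-incubated 4 h at 37C.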

[18] = biological target: Androgen receptor (Homo sapiens) (UniProt P10275); assay: qHTS assay to identify small molecule agonists of the androgen receptor (AR) signaling pathway (AID 743036; active means well fitted activation curve with a large enough effect in the signal ratio in the repeat runs, with a control signal flat, not every such curve was filed as active; the % refers to the signal ratio)
How it was run: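 Reporter line: GeneBLAzer AR-UAS-bla-GripTite (HEK293). Steps: plate cells, 4 h rest, add compounds, 16 h at 37C, add LiveBLAzer B/G substrate, 2 h at RT, read fluorescence.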

[19] = biological target: Androgen receptor (Homo sapiens) (UniProt P10275); assay: qHTS assay to identify small molecule agonists of the androgen receptor (AR) signaling pathway using the MDA cell line (AID 743040; further: nearly all actives have a fitted effect of over 20% in size)
How it was run: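 Cells plated, 5 h at 37C/0% CO2; compound or DMSO pinned; 16 h at 37C; ONE-Glo added; luminescence measured after 30 min at room temperature. Reporter line: MDA-kb2 with MMTV-luciferase responsive to AR and GR.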

[20] = biological target: Androgen receptor (Homo sapiens) (UniProt P10275); assay: qHTS assay to identify small molecule antagonists of the androgen receptor (AR) signaling pathway using the MDA cell line (AID 743042; further: nearly all actives have a fitted effect of over 55% in size)
How it was run: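 Antagonist mode: compounds plus R1881 agonist added to MDA-kb2 AR-luc cells, incubated 16 h at 37C. Luciferase reporter luminescence quantified, with multiplexed CellTiter-Fluor readout for cell viability.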

SMILES	outcome [1]	outcome [2]	outcome [3]	outcome [4]	outcome [5]	outcome [6]	outcome [7]	outcome [8]	Potency [9]	Potency [10]	outcome [11]	Potency [12]	Potency [13]	Potency [14]	Potency [15]	Potency [16]	outcome [17]	Potency [18]	Potency [19]	outcome [20]
COc1cc(Cc2cnc(N)nc2N)cc(OC)c1OC	inactive	inactive	inactive	inactive	inactive	inactive	inactive	inactive	inactive	inactive	inactive	inactive	inactive	inactive	inactive	–	–	–	–	–
N[C@@H](Cc1cc(I)c(Oc2cc(I)c(O)c(I)c2)c(I)c1)C(=O)O	inactive	inactive	inactive	inactive	inactive	inactive	inactive	inactive	inactive	–	inactive	inactive	inactive	inactive	inactive	–	–	–	–	–
c1ccc2c(c1)ccc1ccccc12	inactive	inactive	inactive	inactive	inactive	inactive	inactive	inactive	inactive	inactive	inactive	–	30.6 µM (active)	–	inactive	68.6 µM (active)	inactive	inactive	inactive	inactive
CCCCCCCCCC	inactive	inactive	inactive	inactive	inactive	inactive	inactive	inactive	–	–	inactive	inactive	inactive	inactive	inactive	inactive	–	–	–	–
CC(O)COCC(C)O (configuration not stated)	inactive	inactive	inactive	inactive	inactive	inactive	inactive	inactive	inactive	inactive	inactive	inactive	inactive	inactive	inactive	–	–	–	–	–
OC[C@H]1O[C@@](CO)(O[C@H]2O[C@H](CO)[C@@H](O)[C@H](O)[C@H]2O)[C@@H](O)[C@@H]1O	inactive	inactive	inactive	inactive	inactive	inactive	inactive	inactive	–	–	inactive	inactive	inactive	inactive	inactive	–	–	–	–	–
C[C@H]1C[C@H]2[C@@H]3CCC4=CC(=O)C=C[C@]4(C)[C@@]3(F)[C@@H](O)C[C@]2(C)[C@@]1(O)C(=O)CO	inactive	inactive	inactive	inactive	inactive	inactive	inactive	inactive	–	–	inactive	inactive	inactive and 68.6 µM (active)	inactive	inactive	27.3 µM (active)	–	–	–	–
CCCCCCCCCCCCS	inactive	inactive	inactive	inactive	inactive	inactive	inactive	inactive	–	–	inactive	inactive	inactive	inactive	inactive	inactive	–	–	–	–
CCCCCC(N)=O	inactive	inactive	inactive	inactive	inactive	inactive	inactive	inactive	–	–	inactive	inactive	inactive	inactive	inactive	–	–	–	–	–
OCCOCCN1CCN(C2=Nc3ccccc3Sc3ccccc32)CC1	inactive	inactive	inactive	inactive	inactive	inactive	inactive	inactive	–	–	inactive	29.8 µM (active) and 8.41 µM (active)	26.6 µM (active)	inactive and 26.8 µM (active)	inactive	26.6 µM (active) and 9.44 µM (active)	–	–	–	–
CC[C@H](C)C(=O)O[C@H]1C[C@@H](C)C=C2C=C[C@H](C)[C@H](CC[C@@H]3C[C@@H](O)CC(=O)O3)[C@H]21	inactive	inactive	inactive	inactive	inactive	inactive	inactive	inactive	–	21.3 µM (active)	inactive	53.1 nM (active) and 5.52 µM (active) and 682 nM (active)	53.1 nM (active) and 2.77 µM (active) and 136 nM (active)	31.3 µM (active) and inactive	inactive	8.4 nM (active) and 391 nM (active) and 3.8 nM (active)	–	–	–	–
CC(=O)OCC(=O)[C@@]12N=C(C)O[C@@H]1C[C@H]1[C@@H]3CCC4=CC(=O)C=C[C@]4(C)[C@H]3[C@@H](O)C[C@@]12C	inactive	inactive	inactive	inactive	inactive	inactive	inactive	inactive	425 nM (active) and 155 nM (active)	–	inactive	inactive	inactive	inactive	inactive	inactive	–	–	–	–
Cc1cccnc1	inactive	inactive	inactive	inactive	inactive	inactive	inactive	inactive	–	–	inactive	inactive	inactive	inactive	inactive	inactive	–	–	–	–
C=CCOC(=O)c1ccccc1C(=O)OCC=C	inactive	inactive	inactive	inactive	inactive	inactive	inactive	inactive	–	–	inactive	inactive	inactive	inactive	inactive	–	–	–	–	–
Cc1cnc(C(=O)NCCc2ccc(S(=O)(=O)NC(=O)NC3CCCCC3)cc2)cn1	inactive	inactive	inactive	inactive	inactive	inactive	inactive	inactive	inactive	inactive	inactive	–	–	inactive	inactive	–	–	–	–	–
NNc1nncc2ccccc12	inactive	inactive	inactive	inactive	inactive	inactive	inactive	inactive	inactive	inactive	inactive	–	–	21.9 µM (active)	–	–	–	–	–	–
CC(=O)Nc1cccc(O)c1	inactive	inactive	inactive	inactive	inactive	inactive	inactive	inactive	–	–	inactive	inactive	inactive	inactive	inactive	inactive	–	–	–	–
C#C[C@]1(O)CC[C@H]2[C@@H]3CCC4=CC(=O)CC[C@@H]4[C@H]3CC[C@@]21C	inactive	inactive	inactive	inactive	inactive	inactive	inactive	inactive	inactive	–	–	inactive and 30.6 µM (active)	27.3 µM (active)	inactive	inactive	inactive and 27.3 µM (active)	–	–	–	–
O=c1[nH]c(=O)n([C@H]2C[C@H](O)[C@@H](CO)O2)cc1Br	inactive	inactive	inactive	inactive	inactive	inactive	inactive	inactive	–	–	inactive	inactive	11.9 µM (active) and 24.7 µM (active)	inactive	inactive	–	–	–	–	–
